In PubChem BioAssay AID620 (Sanford-Burnham Center for Chemical Genomics, 2007):
Screen size: about 87,000 compounds; about 360 (0.41%) were called active. What follows is part of a selection rich in actives, with near analogues and random picks from the rest. Values without a mark were called inactive. Rule as the data show it: active = cytotoxicity above about 50%; inactive = the rest.

Assay: HT1080 cell viability loss – fluorescence readout (AID 620);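 also: cells exposed to compound overnight then 4 h with Alamar Blue; 0% = vehicle DMSO and 100% = killing control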
Conditions: at 10 µM, hits give high values

| Compound | cytotoxicity |
| --- | --- |
| CCOC(=O)c1[nH]c(C)c(C(=O)Nc2ccc(C)c(Cl)c2)c1C | 22.7% |
| CN(C)CCNC(=O)c1coc(=O)c(Br)c1 | -5.5% |
| COc1ccc2nc(NCCO)[nH]c2c1 | 3.7% |
| COC(=O)c1ccccc1NC1=C/C(=N\S(=O)(=O)c2cccs2)c2ccccc2C1=O | -53% |
| CCOC(=O)c1[nH]c(C)c(C(=O)Nc2ccccc2C)c1C | 61.8% (active) |
| Cc1ccc(C(=O)N2CCC(C(N)=O)CC2)cc1C | -2.5% |
| Cn1cc(S(=O)(=O)NCc2cccs2)c(=O)n(C)c1=O | 0.5% |
| C=CS(=O)(=O)c1ccc(Oc2ccc(S(=O)(=O)C=C)cc2)cc1 | 76.4% (active) |
| Cc1ccc2nc(N/N=C\c3ccc([N+](=O)[O-])o3)nc(-c3ccccc3)c2c1 | 13.6% |
| O=C(c1cc2ccccc2oc1=O)N(Cc1cccs1)C1CCS(=O)(=O)C1 (configuration not stated) | 3.4% |
| CCOC(=O)c1c(C)sc2c1N(C(C)=O)c1cc(Cl)ccc1S2 | 17.6% |
| O=C(C1CC1)N1CCN=C1SCc1ccccc1 | -4.5% |
| CC1CC(=O)N(CC(=O)N2CCCC2)c2ccccc2S1 (configuration not stated) | 1.5% |
| CN(C)c1ccc(-c2nn3c(-c4ccc(Cl)cc4Cl)nnc3s2)cc1 | 52.2% (active) |
| COc1ccc(-c2n[nH]c(C)c2-c2ccc(Cl)cc2)c(O)c1 | -10.8% |
| O=C(O)c1ccccc1C(=O)N1CCN(c2cccc(Cl)c2)CC1 | 8.7% |
| Cc1nc2c(sc3nc4c(cc32)COC(C)(C)C4)c(=O)n1CC(=O)NCc1ccco1 | 55.6% (active) |
| COc1ccc(-c2cn3ccccc3n2)cc1OC | 14.9% |
| O=C(CCc1ccccc1)Nc1ccc(Cl)cn1 | 52.1% (active) |
| Cc1ccc(C(C(=O)NCc2ccccc2)N(C(=O)c2csnn2)c2cccc3ccccc23)o1 (configuration not stated) | -5.1% |
| Cc1cc(NC(=O)COC(=O)c2ccc(NS(=O)(=O)c3ccc(C)c(C)c3)cc2)no1 | -8.8% |
| CCC(C(=O)c1ccc(O)cc1)c1ccccc1 (configuration not stated) | -4% |
| CNC(=O)CN1C(=O)CSc2ncccc21 | -11.8% |
| CCc1nnc(NC(=O)Cn2nc(-c3ccccc3OC)ccc2=O)s1 | 10.1% |
| O=C(NCC(c1cccnc1)N1CCN(c2ccccc2)CC1)OCc1ccccc1 (configuration not stated) | 3.4% |

| Compound | cytotoxicity |
| --- | --- |
| Cc1[nH]nc2c1C(C(C)C)C(C#N)=C(N)O2 (configuration not stated) | 11.3% |
| Cc1cc(C)n(/N=C\c2c(O)ccc3ccccc23)c(=O)c1C(N)=O | 0% |
| Cc1cnc(C(=O)OCC(=O)N2c3ccccc3NC(=O)C2(C)C)cn1 | -0.5% |
| CCc1cc(C)c(O)c(CC)n1 | -4.2% |
| CC(C)C1N=C2c3ccccc3N=C(SCc3cc(=O)n4ccccc4n3)N2C1=O (configuration not stated) | 2.9% |
| Brc1ccc(-c2cn3c(n2)CCc2ccc4cccnc4c2-3)cc1 | 53.1% (active) |
| CCn1cnc2scc(-c3ccccc3)c2c1=O | 6% |
| COCCNC(=O)COC(=O)/C=C/c1c(C)nn(Cc2ccc(Cl)cc2Cl)c1Cl | 5.2% |
| Cc1ccc(C(C#N)c2ccc3c(C(F)(F)F)cc(C(F)(F)F)nc3n2)cc1 (configuration not stated) | -12.2% |
| CC(C)C[C@H](NC(=O)N1CCN(c2ccccc2)CC1)C(=O)O | 6.2% |
| COC(=O)c1ccc(C)c(NS(=O)(=O)c2ccc3c(c2)OCCO3)c1 | 51.6% (active) |
| COCc1[nH]nc2c1C(c1ccccc1Cl)C(C#N)=C(N)O2 (configuration not stated) | -4.4% |
| COCCCNC(=O)CCCC(=O)NCCCOC | -2.4% |
| Cn1c(=O)c(=O)n(C)c2cc(S(=O)(=O)N3CCc4ccccc43)ccc21 | -4% |
| CCOC(=O)CSC1=C(C#N)C(c2ccccc2OC)CC(=O)N1 (configuration not stated) | -1% |
| COc1nnc(-c2ccc(C)c(S(=O)(=O)NCCO)c2)c2ccccc12 | 12.8% |
| CCOc1ccc(NC(=O)CSc2nnc(-c3ccco3)n2C)cc1 | -3.7% |
| CCOc1ccc(C(=O)Cc2ccc3oc(C(=O)O)cc3c2)c(O)c1 | -8.8% |
| CC[C@H]1CN2CCc3cc(OC)c(OC)cc3[C@@H]2C[C@@H]1C[C@H]1NCCc2cc(OC)c(OC)cc21 | 78.8% (active) |
| COc1ccc(N2CCCCn3c2nc2c3c(=O)[nH]c(=O)n2C)cc1 | 3.8% |
| COc1ccc(OC)c(S(=O)(=O)N2c3ccccc3CC2C)c1 (configuration not stated) | 10.1% |
| CCCCCOc1ccc(C(=O)C(c2ccccc2)N2CCOCC2)cc1 (configuration not stated) | -2% |
| CCCCCCC(C)n1[nH]c(=O)c2c(C)cc(=O)[nH]c21 (configuration not stated) | -5% |
| OC(c1cccnc1)c1cccs1 (configuration not stated) | -4.7% |
| COc1ccc(-n2nnnc2S(=O)(=O)Cc2ccc(C(=O)O)cc2)cc1 | 11.4% |

| Compound | cytotoxicity |
| --- | --- |
| O=C(c1ccc(F)cc1)N1CCN(c2ncccn2)CC1 | 2% |
| CCOC(=O)CS(=O)(=O)c1nc(-c2ccc(F)cc2)cc(C(F)(F)F)n1 | 56.6% (active) |
| COc1ccc(CC(=O)NC2CCN(CC(=O)Nc3ccc4c(c3)OCCO4)CC2)cc1OC | -8.3% |
| Cc1oc(-c2ccccc2F)nc1CS(=O)(=O)CC(=O)N1CCc2ccccc21 | -3.2% |
| CCOc1cc(S(=O)(=O)N2CC=C(c3ccc(F)cc3)CC2)c(OCC)cc1-n1cnnn1 | 52.5% (active) |
| CCOc1cc(S(=O)(=O)N2CCN(c3ccc(F)cc3)CC2)c(OCC)cc1-n1cnnn1 | 2.6% |
| CNC(=O)CSc1nnc(-c2ccco2)n1-c1ccccc1OC | 25.4% |
| CC(C)(C)c1csc(NC(=O)Cn2c(=O)oc3ccccc32)n1 | -6.8% |
| CCNC(=O)COc1ccc(S(=O)(=O)Nc2ccccc2)cc1 | 2.5% |
| COc1ccc(N2CCN(C(=O)CN(Cc3ccc(Cl)cc3)S(C)(=O)=O)CC2)cc1 | -6.4% |
| O=C(NC(Cc1ccc2c(c1)OCO2)C(=O)N1CCCC1C(=O)O)c1ccccc1 (configuration not stated) | 3.5% |
| CCN1CCN(c2ncc3c(n2)CC(c2ccc(OC)c(OC)c2)CC3=O)CC1 (configuration not stated) | -13% |
| CCCCCn1c(=O)[nH]c2cc(C(=O)NCCCN3CCCCC3)ccc2c1=O | -6% |
| CCOC(=O)c1[nH]c(C)c(C(=O)c2ccc(C)cc2)c1C | 59.5% (active) |
| COc1cccc2c1C(=O)c1c(O)c3c(c(O)c1C2=O)C[C@@](O)(C(=O)CO)C[C@@H]3O[C@H]1C[C@H](N)[C@H](O)[C@H](C)O1 | 53.8% (active) |
| COc1ccc(OC)c(S(=O)(=O)Nc2cc(OC)c(Cl)cc2OC)c1 | 9.8% |
| Cc1cc(NC(=O)COC(=O)c2cccc(S(=O)(=O)N3CCOCC3)c2)no1 | 8.4% |
| CCCCN(CCCC)S(=O)(=O)c1ccc(OC)c2ncccc12 | 32.7% |
| CCSc1nnnn1-c1ccccc1 | 11% |
| O=C(CCn1cccc1)Nc1ccccc1F | -5.1% |
| CCn1c(SCC(=O)c2cc(C)n(C)c2C)nnc1-c1ccccc1 | 15.3% |
| CC(C)(C)C(=O)Nc1sc2c(c1C#N)CCCCC2 | 5.8% |
| O=C(c1ccco1)N1CCCC(c2nc(-c3ccc(S(=O)(=O)NCc4ccccc4)cc3)no2)C1 (configuration not stated) | -1.4% |
| CCOc1cc(C(c2c(C)[nH][nH]c2=O)c2c(C)[nH][nH]c2=O)ccc1OS(=O)(=O)c1ccc(C)cc1 | -4.6% |
| Cc1nn(C)c(C)c1NC(=O)c1ccnn1C | -16.7% |

| Compound | cytotoxicity |
| --- | --- |
| O=C(Nc1ccc(N2CCN(C(=O)c3ccc(Cl)cc3)CC2)cc1)c1cc2ccccc2o1 | 7% |
| CCOC(=O)C1CCCN(C(=O)C2CCN(S(=O)(=O)c3cnc[nH]3)CC2)C1 (configuration not stated) | 3.9% |
| CSc1nc(-c2ccc(Cl)cc2)nn1S(=O)(=O)c1ccc(Cl)cc1 | -13% |
| Cc1ccc2c(c1)[C@@H]1CN(C)CC[C@@H]1N2S(=O)(=O)c1ccc(F)cc1 | 3.2% |
| Cc1c(C(=O)OC2CCCCC2)[nH]c2c1C(=O)CC(C)(C)C2 | -1.3% |
| O=c1oc2c(CN3CCOCC3)c(O)c(Cl)cc2c2c1CCC2 | 7.1% |
| CC(C)(C)c1ccc(Oc2cccc(C3CC(=O)C(C4NCCc5ccccc54)C(=O)C3n3cncn3)c2)cc1 (configuration not stated) | -1.9% |
| COCCn1c(N)c(S(=O)(=O)c2cccs2)c2nc3ccccc3nc21 | 11% |
| O=C(CSc1oc(-c2ccc(F)cc2)nc1S(=O)(=O)c1ccc(F)cc1)NCC1CCCO1 (configuration not stated) | 4.4% |
| Cc1ccccc1NS(=O)(=O)c1ccc(N2CCCC2=O)cc1 | 56.7% (active) |
| COc1cc(C2=NOC(C(=O)NCc3ccc(F)cc3)C2)cc(OC)c1OC (configuration not stated) | 64.5% (active) |
| O=C(CCn1c(=O)sc2ccccc21)NCc1ccccc1 | 0% |
| CCSc1nnc(NC(=O)c2csc(C)c2)s1 | 25.7% |
| CCOc1ccc(NC(=O)c2cnccn2)cc1 | -17% |
| CCOC(=O)C1=C(N)n2c(s/c(=C/c3ccccc3)c2=O)=C(C(=O)OCC)C1c1ccccc1 (configuration not stated) | -1.6% |
| COc1cc(C2=NOC(C(=O)NCc3ccco3)C2)cc(OC)c1OC (configuration not stated) | 54.4% (active) |
| CCOC(=O)N1CCC(NC(=O)C2CCCN(S(=O)(=O)c3ccc4c(c3)oc(=O)n4C)C2)CC1 (configuration not stated) | -2.4% |
| CCOC(=O)CSC1=C(C#N)C(c2ccc(C)s2)CC(=O)N1 (configuration not stated) | 58% (active) |
| COc1ccc(Cl)cc1S(=O)(=O)N1CCN(C(=O)c2cc(OC)c(OC)c(OC)c2)CC1 | -2.5% |
| CC(=O)Nc1cc(-c2ccc(Cl)cc2)nn1-c1ccccc1 | 1.4% |
| CC(C)CC(NC(=O)C1CCC(C)CC1)C(=O)NCc1ccccn1 (configuration not stated) | 23.1% |
| O=C(C(NS(=O)(=O)c1cccs1)c1ccccc1)N1CCN(c2ccccc2F)CC1 (configuration not stated) | 1.9% |
